The compounds below were run on Vero E6 infected with SARS-CoV-2 (assay: morphology score (similarity to uninfected cells); higher = more like uninfected cells). Details: 24 h.
COCCNC(=O)COc1ccc(OCCNC[C@H](O)COc2ccccc2)cc1 (10 µM) was tested, and the morphology score was 0.0156.
With Cn1c(=O)c2c(ncn2CCO)n(C)c1=O [etofylline] (10 µM) the morphology score was 0.0956.
Work on CCN1C(C)(C)CC(Oc2ccc(C(=O)Nc3ccc(NC(=O)Nc4cc(C(C)(C)C)on4)cc3)nc2)CC1(C)C (10 µM) yielded a morphology score of -0.0181.
Nc1ccccc1NC(=O)c1ccc(CNc2nccc(-c3cccnc3)n2)cc1 [mocetinostat] (0.833333 µM) gave a morphology score of -0.00842.
CS(=O)(=O)N1CCc2c(-c3cnc(N)nc3)nc(N3CCOCC3)nc21 (0.833333 µM) was tested, and the morphology score was 0.0917.
Compound CNC(=O)c1nn(C)c2c1C(C)(C)Cc1cnc(Nc3ccc(N4CCN(C)CC4)cc3)nc1-2 (10 µM) has a morphology score of -0.142.
Work on O=C(Nc1ccc(CN2CCOCC2)cc1)c1ccc(-c2cccc(Cl)c2)o1 (10 µM) yielded a morphology score of 0.194.
For C=C(C)[C@H]1CN[C@H](C(=O)O)[C@H]1CC(=O)O [kainic-acid] (10 µM), the morphology score was 0.338.
Work on COc1ccccc1N1CCN(CCN2C(=O)c3ccccc3C(C)(C)C2=O)CC1 (10 µM) yielded a morphology score of 0.213.

— the supplement of paper PMC13380429
